Experimental findings from PubChem BioAssay are described below.

The nature of assay [1]: rapamycin-like changes in RPL19A-GFP expression – cell-based, S. cerevisiae, multiplex flow cytometry, primary screen (AID 1862; in the data active means percent of DMSO control GFP below about 86%;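 further: lower values mimic rapamycin by blocking the RPL19A rise seen in DMSO cells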). The note with it: S. cerevisiae RPL19A-GFP strain, flow cytometry fluorescence, 3 h; at 10 µM; stronger effect = lower value. (In general: Flow cytometry measures light scatter and fluorescence of single cells or particles in a stream.)
Assay [2] can be described thus: TOR pathway GLN3 branch reporter MEP2-GFP changes – S. cerevisiae, multiplex flow cytometry, primary screen (AID 1867;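 active means GFP response, as percent of the DMSO control, above the screen-wide mean plus 3 SD, about 139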;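 further: median GFP channel fluorescence of barcode-gated MEP2-GFP cells measured by flow cytometry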). Conditions: S. cerevisiae MEP2-GFP strain, 3 h, at 10 µM, stronger effect = higher value, 100% means same as DMSO wells.
Assay [3] can be described thus: TOR pathway RTG branch CIT2 reporter changes – S. cerevisiae, GFP fusion, multiplex flow cytometry, primary screen (AID 1870;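 active means percent response above a set limit, the screen-wide mean plus 3 SD, cut at about 130% in these data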;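 further: barcoded CIT2-GFP strain pooled with four other GFP strains with rapamycin as positive control; median GFP fluorescence per well over plate mean of DMSO wells so 100% = DMSO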). Conditions: S. cerevisiae CIT2-GFP expression, 3 h, at 10 µM, stronger effect = higher value.
Assay [4] can be described thus: TOR pathway LAP4-GFP level changes – S. cerevisiae, multiplex flow cytometry, primary screen (AID 1873). The note with it: S. cerevisiae LAP4-GFP expression, 3 h, at 10 µM, stronger effect = higher value.
Assay [5] in a line: yeast AGP1-GFP level changes, GLN3 branch – cell-based, multiplex flow cytometry, S. cerevisiae, primary screen (AID 1887;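 active means GFP signal above the screen-wide mean plus 3 SD, that is over about 124.5% of the solvent control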;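 further: AGP1-GFP fusion strain of S. cerevisiae within a five-strain barcoded multiplex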). Conditions: 3 h, at 10 µM, stronger effect = higher value.
The nature of assay [6]: reduced mouse 2C T cell binding to pMHC/ICAM-1 vesicles – MLPCN validation set, flow cytometry, LFA-1/ICAM-1 modulator project, pilot screen (AID 2523;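 active means response below a set limit, under 55% cells CD8-positive and vesicle-bound, and CD8 cells' 90th-percentile brightness under 279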;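 on vesicle binding response: mean PE anti-B7-1 fluorescence of CD8+ cells relative to row control; 100% = QL9-loaded vesicles with DMSO vehicle in the same plate row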). The note with it: 2C mouse CD8+ T cells, at 7 µM, stronger effect = lower value; double positive events: measured here: CD8+/vesicle+ event percentage.
Assay [7] has as its target Integrin beta-1 (Homo sapiens) + Integrin alpha-4 (Homo sapiens) (UniProt P13612+P05556). Put plainly: alpha4beta1 integrin LIBS antibody binding reduction – U937 cells, HUTS-21 mAb, flow cytometry, validation set, VLA-4 allosteric modulator project, pilot screen (AID 2674;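 active means inhibition above 50%, about 3 SD of the validation set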;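 further: antibody binding induced by the VLA-4 ligand LDV present at three times its Kd; 0% = LDV ligand with antibody and no compound and 100% = antibody without LDV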). The note with it: HUTS-21 LIBS mAb binding, at 6.7 µM, stronger effect = higher value, binding induced by LDV ligand.

Assay [8] in a line: calorie-restriction mimetic ROS inhibitors, yeast – validation compound set, pilot screen (AID 2706;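 active means superoxide response below 65% of plate, a cut near 3 SD across the whole screen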;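 further: yeast exposed to compound for one week at 30 degrees C before staining; 100% = mean of all compound wells on the same plate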). The note with it: S. cerevisiae aging, superoxide DHE fluorescence; at 10 µM, stronger effect = lower value.
Assay [9] deals with Beta-adrenergic receptor kinase 1 (Homo sapiens) (UniProt P25098). Put plainly: GRK2 binders displacing RNA aptamer, biochemical, validation, human GRK2, bead flow cytometry (AID 488806;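 active means aptamer binding inhibition above 30%, about 3 SD of noise from non-fluorescent compounds; inactive means inhibition at or below 30%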). The note with it: bead-bound GRK2, FAM-aptamer displacement, at 10 µM, stronger effect = higher value.
For assay [10], the target named is AP-2 complex subunit beta (Homo sapiens) (UniProt P63010). Put plainly: beta-arrestin/AP2 interaction blockers – biochemical, validation set, GST-AP2 beads, flow cytometry, pilot screen (AID 504541;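 active means inhibition above 54%, about 3 SD of non-fluorescent compounds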;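 further: AP2 carries R879A mutation and is captured from E. coli lysate; bead-bound FITC arrestin peptide fluorescence measuring arrestin peptide binding to AP2; 0% = DMSO wells and 100% = excess unlabeled arrestin peptide control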). Conditions: FITC arrestin peptide, at 10 µM, stronger effect = higher value, AP2 beta2 appendage fragment, R879A mutant.
The nature of assay [11]: cytosolic pH regulators acting via V-ATPase – S. cerevisiae, pHLuorin, HTS validation (AID 504600; in the data active means response above about 15%;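 further: plate controls were DMSO for no effect and reference compound for full effect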). The note with it: V-ATPase proton transport, at 10 µM, stronger effect = higher value.
Assay [12] concerns anti-desmoglein-3 scFv antibody binding to human DSG3. Put plainly: blockers of pathogenic pemphigus antibody–desmoglein-3 binding – biochemical, validation compound set, bead-based, flow cytometry, pilot screen (AID 588368;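 active means binding below the plate cutoff, the plate median minus 3 SD, with a reading above zero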;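 further: signal is the median channel fluorescence of bead-bound GFP antibody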). Conditions: Protein G beads, DSG3-Fc, scFv-GFP binding, at 10 µM, stronger effect = lower value.
Assay [13] can be described thus: Nile Red efflux blockade in pump-expressing yeast – validation compound set, multiplex, phenotypic, pilot screen (AID 588506;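 active means efflux inhibition above 0.42, the validation set average plus 4 SD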;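 further: Nile Red retained in cells so higher fluorescence means more efflux inhibition; 0 = negative control wells and 1 = enniatin B 25 µM full block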). Conditions: S. cerevisiae pump-expressing triplex, Nile Red efflux flow cytometry; at 10 µM; stronger effect = higher value; the pumps come from Candida albicans.
Assay [14] has as its target ATP-binding cassette sub-family B member 6 (Homo sapiens) (UniProt Q9NP58). In words: blockers of ABCB6-driven porphyrin uptake – K562-ABCB6 cells, flow cytometry, validation set, pilot screen (AID 588550;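 active means inhibition above the screen-wide mean plus 3 SD, about 51%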;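 further: 0% = DMSO wells and 100% = benzethonium chloride 70 µM positive control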). Conditions: K562-ABCB6 porphyrin accumulation, 1 h, at 10 µM, stronger effect = higher value.
Assay [15] in a line: AML differentiation inducers, ER-HoxA9 marrow cells – cell-based, GFP/MAC1 double positive, flow cytometry, validation set, primary screen (AID 588685;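 active means differentiation response of at least 50%, scaled between solvent and reference control, from cells with both markers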;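 further: compound exposure lasts four days before antibody staining and flow analysis; 0% = DMSO wells and 100% = 5 µM fulvestrant positive control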). The note with it: stronger effect = higher value, normalized: vehicle 0, fulvestrant 100.

Results filed as inconclusive are left out. Active and inactive are the calls of the source.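 How the source made its calls, unless noted: active means GFP signal, as percent of the solvent control, above the screen mean plus 3 SD, about 149; inconclusive means no reading because the compound's own fluorescence upset strain identification; inactive means the rest.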

As a reminder, the inhibition is the relative decrease from the control value, in per cent.

Beta-adrenergic receptor kinase 1 (Homo sapiens), sequence (P25098 whole entry, looked up): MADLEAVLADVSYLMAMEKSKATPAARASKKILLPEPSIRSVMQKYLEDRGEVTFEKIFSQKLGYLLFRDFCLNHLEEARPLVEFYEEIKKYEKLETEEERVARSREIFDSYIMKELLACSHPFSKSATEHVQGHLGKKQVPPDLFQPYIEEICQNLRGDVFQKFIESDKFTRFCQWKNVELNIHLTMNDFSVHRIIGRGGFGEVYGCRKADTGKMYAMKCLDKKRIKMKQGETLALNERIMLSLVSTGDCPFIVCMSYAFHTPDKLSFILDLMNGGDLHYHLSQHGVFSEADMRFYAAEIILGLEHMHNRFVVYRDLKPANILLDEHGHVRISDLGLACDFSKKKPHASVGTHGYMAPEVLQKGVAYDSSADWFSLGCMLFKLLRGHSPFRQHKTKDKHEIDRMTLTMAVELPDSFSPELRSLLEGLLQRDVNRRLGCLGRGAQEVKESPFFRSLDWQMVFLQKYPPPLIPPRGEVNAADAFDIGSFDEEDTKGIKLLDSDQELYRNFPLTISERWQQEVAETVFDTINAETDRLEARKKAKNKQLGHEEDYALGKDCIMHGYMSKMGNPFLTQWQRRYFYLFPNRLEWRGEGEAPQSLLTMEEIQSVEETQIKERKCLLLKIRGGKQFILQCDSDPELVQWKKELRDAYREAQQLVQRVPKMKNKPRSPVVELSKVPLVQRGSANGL
Integrin beta-1 (Homo sapiens) + Integrin alpha-4 (Homo sapiens), sequence (P05556 whole entry, looked up): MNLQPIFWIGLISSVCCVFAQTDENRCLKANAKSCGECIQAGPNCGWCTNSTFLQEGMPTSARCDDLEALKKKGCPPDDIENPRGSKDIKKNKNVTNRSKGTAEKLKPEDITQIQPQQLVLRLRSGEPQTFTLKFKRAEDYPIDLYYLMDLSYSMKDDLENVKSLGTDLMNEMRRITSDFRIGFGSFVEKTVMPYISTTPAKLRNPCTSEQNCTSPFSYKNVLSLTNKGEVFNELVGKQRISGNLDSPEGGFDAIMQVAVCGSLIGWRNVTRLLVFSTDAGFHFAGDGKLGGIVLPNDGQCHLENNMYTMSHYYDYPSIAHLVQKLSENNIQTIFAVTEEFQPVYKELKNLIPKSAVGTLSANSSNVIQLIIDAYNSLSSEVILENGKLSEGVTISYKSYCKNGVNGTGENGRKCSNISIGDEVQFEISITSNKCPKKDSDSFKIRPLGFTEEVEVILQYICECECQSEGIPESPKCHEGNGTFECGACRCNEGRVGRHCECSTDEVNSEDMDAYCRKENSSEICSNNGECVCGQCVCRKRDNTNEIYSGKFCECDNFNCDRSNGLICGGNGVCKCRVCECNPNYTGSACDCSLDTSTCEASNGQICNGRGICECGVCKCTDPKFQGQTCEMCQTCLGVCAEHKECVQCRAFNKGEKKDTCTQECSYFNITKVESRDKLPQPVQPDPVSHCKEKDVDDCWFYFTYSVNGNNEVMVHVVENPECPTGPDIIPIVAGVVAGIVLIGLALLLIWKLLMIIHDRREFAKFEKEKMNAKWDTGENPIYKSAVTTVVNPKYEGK
Integrin beta-1 (Homo sapiens) + Integrin alpha-4 (Homo sapiens), sequence (P13612 whole entry, looked up): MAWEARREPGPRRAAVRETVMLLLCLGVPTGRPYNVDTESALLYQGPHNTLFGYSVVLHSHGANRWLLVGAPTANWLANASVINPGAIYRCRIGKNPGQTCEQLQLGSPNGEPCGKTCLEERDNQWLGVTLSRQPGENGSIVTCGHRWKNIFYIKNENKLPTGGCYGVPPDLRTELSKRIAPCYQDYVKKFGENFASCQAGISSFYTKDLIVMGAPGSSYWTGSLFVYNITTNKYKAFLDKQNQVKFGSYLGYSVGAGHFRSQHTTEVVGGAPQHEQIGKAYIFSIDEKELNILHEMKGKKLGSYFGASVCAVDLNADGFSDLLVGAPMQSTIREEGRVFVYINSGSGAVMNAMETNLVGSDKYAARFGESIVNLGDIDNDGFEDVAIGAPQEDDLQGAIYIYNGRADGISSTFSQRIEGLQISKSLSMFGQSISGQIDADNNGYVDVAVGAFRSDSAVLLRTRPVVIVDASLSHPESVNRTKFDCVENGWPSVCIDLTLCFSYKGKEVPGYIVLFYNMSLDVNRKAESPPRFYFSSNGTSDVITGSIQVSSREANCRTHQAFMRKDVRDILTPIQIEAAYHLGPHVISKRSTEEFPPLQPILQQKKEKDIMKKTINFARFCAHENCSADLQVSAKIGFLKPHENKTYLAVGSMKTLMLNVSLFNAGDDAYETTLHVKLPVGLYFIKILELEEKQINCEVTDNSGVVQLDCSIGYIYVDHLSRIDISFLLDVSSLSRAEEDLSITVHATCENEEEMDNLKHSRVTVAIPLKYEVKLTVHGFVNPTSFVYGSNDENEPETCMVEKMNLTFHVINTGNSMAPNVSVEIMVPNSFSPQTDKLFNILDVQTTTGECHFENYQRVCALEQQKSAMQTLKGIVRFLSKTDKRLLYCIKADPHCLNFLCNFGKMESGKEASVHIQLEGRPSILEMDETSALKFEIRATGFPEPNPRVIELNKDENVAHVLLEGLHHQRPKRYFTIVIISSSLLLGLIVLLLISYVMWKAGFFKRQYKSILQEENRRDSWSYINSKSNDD
ATP-binding cassette sub-family B member 6 (Homo sapiens), sequence (Q9NP58 whole entry, looked up): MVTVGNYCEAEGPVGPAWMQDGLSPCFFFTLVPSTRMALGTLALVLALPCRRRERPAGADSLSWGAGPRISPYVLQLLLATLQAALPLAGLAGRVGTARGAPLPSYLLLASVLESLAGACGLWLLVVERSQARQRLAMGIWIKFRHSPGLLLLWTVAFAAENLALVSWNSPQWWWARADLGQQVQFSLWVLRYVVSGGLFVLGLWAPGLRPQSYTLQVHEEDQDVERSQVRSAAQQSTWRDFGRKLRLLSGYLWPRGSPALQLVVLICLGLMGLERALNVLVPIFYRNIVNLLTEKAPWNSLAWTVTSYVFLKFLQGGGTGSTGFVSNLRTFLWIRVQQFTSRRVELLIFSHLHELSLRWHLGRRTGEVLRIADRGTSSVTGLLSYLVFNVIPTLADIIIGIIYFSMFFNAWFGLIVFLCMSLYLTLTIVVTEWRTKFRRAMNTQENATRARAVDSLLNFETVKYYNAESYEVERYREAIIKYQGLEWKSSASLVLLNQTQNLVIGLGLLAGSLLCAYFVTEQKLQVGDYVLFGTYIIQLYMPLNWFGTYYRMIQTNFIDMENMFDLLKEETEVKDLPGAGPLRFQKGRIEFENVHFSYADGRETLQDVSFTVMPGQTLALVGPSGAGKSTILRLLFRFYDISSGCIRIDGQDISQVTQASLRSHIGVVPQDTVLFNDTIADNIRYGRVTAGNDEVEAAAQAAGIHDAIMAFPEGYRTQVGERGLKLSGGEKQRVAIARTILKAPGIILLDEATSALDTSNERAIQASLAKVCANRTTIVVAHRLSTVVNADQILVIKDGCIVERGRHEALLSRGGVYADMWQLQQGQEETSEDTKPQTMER
AP-2 complex subunit beta (Homo sapiens), sequence (P63010 whole entry, looked up, the tested form may be a part, one chain of several): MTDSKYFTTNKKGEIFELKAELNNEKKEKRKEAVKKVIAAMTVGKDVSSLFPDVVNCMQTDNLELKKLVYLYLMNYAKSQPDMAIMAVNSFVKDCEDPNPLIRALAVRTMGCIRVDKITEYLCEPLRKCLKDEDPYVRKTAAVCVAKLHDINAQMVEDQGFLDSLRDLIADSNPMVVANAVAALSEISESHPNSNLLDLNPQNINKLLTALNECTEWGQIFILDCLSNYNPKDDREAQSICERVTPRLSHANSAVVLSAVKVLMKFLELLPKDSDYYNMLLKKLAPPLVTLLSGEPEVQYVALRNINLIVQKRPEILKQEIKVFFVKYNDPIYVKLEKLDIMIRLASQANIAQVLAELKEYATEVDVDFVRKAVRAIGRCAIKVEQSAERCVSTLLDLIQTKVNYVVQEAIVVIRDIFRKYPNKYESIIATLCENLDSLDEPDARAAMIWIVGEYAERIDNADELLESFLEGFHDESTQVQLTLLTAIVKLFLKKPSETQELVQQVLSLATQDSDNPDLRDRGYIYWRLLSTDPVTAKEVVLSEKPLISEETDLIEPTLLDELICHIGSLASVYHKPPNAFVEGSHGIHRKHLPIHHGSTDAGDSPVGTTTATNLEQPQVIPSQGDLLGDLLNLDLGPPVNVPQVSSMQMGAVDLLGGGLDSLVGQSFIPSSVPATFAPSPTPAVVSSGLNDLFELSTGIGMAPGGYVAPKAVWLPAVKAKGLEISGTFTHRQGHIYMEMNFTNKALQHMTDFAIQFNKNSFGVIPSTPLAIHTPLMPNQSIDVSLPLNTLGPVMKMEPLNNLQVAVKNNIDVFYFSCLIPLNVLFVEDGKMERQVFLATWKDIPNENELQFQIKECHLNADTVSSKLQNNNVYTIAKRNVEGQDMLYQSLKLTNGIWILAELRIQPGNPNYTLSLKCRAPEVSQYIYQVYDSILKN

In the case of `O=C(O)/C=C/c1ccc(O)c(O)c1`, in assay [1], the percent of DMSO control GFP is 101% (inactive). The GFP response vs DMSO was 104% (inactive) in assay [2] and 95.4% (inactive) in [4]. Further, the percent response of DMSO control in assay [3] was 106% (inactive). The GFP response, % of DMSO in [5] is 99.9% (inactive). Besides, the double positive events in assay [6] was found to be 52.4%. Moreover, the vesicle binding response in assay [6] is 173% (inactive). Further, the inhibition in assay [7] is 23.1% (inactive); in assay [10] it was 4.2% (inactive); in [14], 4% (inactive). Further, the superoxide response (% of plate) in [8] was 106% (inactive). Moreover, the aptamer binding inhibition in assay [9] is 8% (inactive). Moreover, the response in assay [11] was -0.83% (inactive). The binding (% of control) in assay [12] was 95.4% (inactive). Besides, in assay [13], the efflux inhibition (fraction of control) was 0.18 (inactive). For the same compound, the differentiation response in assay [15] is -0.2% (inactive).

On to `CCN(CC)C1=C(Cl)C(=O)C(Cl)C12OCCO2` (stereo not given), for which, in assay [1], the percent of DMSO control GFP was 100% (inactive). Besides, the values for the GFP response vs DMSO in assay [2] and in assay [4] were 104% (inactive) and 100% (inactive), respectively. Besides, the percent response of DMSO control in assay [3] was 88.1% (inactive). For the same compound, the GFP response, % of DMSO in assay [5] was 89.2% (inactive). In assay [6], this compound showed a double positive events of 61.5%. For the same compound, the vesicle binding response in assay [6] is 160% (inactive). Moreover, the figures for the inhibition in [7], in [10] and in assay [14] were 6.29% (inactive), 49.7% (inactive) and 10% (inactive), respectively. Besides, the superoxide response (% of plate) in assay [8] is 94.6% (inactive). For the same compound, in assay [9], the aptamer binding inhibition is -5% (inactive). Moreover, the response in [11] was 1.58% (inactive). In assay [12], the binding (% of control) is 95.6% (inactive). For the same compound, in assay [13], the efflux inhibition (fraction of control) was 0.9 (active). Besides, in assay [15], the differentiation response was 6.26% (inactive).

For `Nc1ccc(S(=O)(=O)c2ccc(N)cc2)cc1`, the percent of DMSO control GFP in assay [1] was 100% (inactive). The results for the GFP response vs DMSO in assay [2] and in assay [4] were 102% (inactive) and 103% (inactive), respectively. Besides, the percent response of DMSO control in [3] is 93% (inactive). The GFP response, % of DMSO in assay [5] is 99.3% (inactive). Moreover, the double positive events in [6] was 63.7%. In assay [6], the vesicle binding response is 142% (inactive). For the same compound, the inhibition is 8.15% (inactive) in [7], 2.16% (inactive) in assay [10] and 5% (inactive) in assay [14]. Further, the superoxide response (% of plate) in assay [8] is 97.8% (inactive). Moreover, in assay [9], the aptamer binding inhibition was 0% (inactive). For the same compound, in [11], the response was -1.03% (inactive). Besides, the binding (% of control) in assay [12] was 100% (inactive). In addition, the efflux inhibition (fraction of control) in assay [13] was 0.14 (inactive). In addition, in [15], the differentiation response is -5.05% (inactive).

For `COc1ccc(OC)c(-c2oc3ccccc3c(=O)c2O)c1`, in [1], the percent of DMSO control GFP was 102% (inactive). Moreover, the GFP response vs DMSO in assay [2] was 96.9% (inactive); in assay [4] it was 110% (inactive). Moreover, in assay [3], the percent response of DMSO control was 96.9% (inactive). In addition, the GFP response, % of DMSO in assay [5] is 101% (inactive). Besides, the double positive events in assay [6] was 57%. In addition, in assay [6], the vesicle binding response is 182% (inactive). Moreover, the inhibition in assay [7] was -8.64% (inactive); in [10], -1.44% (inactive); in assay [14], -4% (inactive). The superoxide response (% of plate) in [8] is 102% (inactive). For the same compound, the aptamer binding inhibition in assay [9] was 2% (inactive). Besides, the response in [11] was 5.05% (inactive). Further, the binding (% of control) in assay [12] was 97.5% (inactive). The efflux inhibition (fraction of control) in assay [13] is -0.01 (inactive). In addition, the differentiation response in assay [15] is -26% (inactive).

Consider `CC(C)NCC(O)COc1ccc(CCOCC2CC2)cc1` (stereo not given), for which the percent of DMSO control GFP in [1] was 103% (inactive). In addition, the GFP response vs DMSO was 102% (inactive) in assay [2] and 111% (inactive) in assay [4]. Besides, in assay [3], the percent response of DMSO control is 109% (inactive). In assay [5], the GFP response, % of DMSO was 108% (inactive). In [6], this compound yielded a double positive events of 63.7%. Besides, the vesicle binding response in assay [6] was 215% (inactive). The inhibition was -10.5% (inactive) in assay [7], -20.5% (inactive) in assay [10] and -3% (inactive) in [14]. For the same compound, in [8], the superoxide response (% of plate) was 93.3% (inactive). Besides, the aptamer binding inhibition in assay [9] was -6% (inactive). In addition, the response in assay [11] is 9.7% (inactive). Further, in [12], the binding (% of control) is 103% (inactive). For the same compound, in [13], the efflux inhibition (fraction of control) is 0.03 (inactive). Moreover, in assay [15], the differentiation response was 7.13% (inactive).
